PubChem BioAssay AID2551 (National Center for Advancing Translational Sciences (NCATS), 2010)
Out of some 310,000 compounds screened, about 17,000 (5.5%) were called active. About 11% were inconclusive and are not listed. The entries come from a sample that favours actives as a whole. Values without a mark were called inactive. Calls follow the shape of the dose curve; as a rule, active = well fitted inhibition curve with a large enough effect; inconclusive = small, poorly fitted or top-dose-only effect, or effect the other way; inactive = no such curve, though single readings can be large or run the other way.

What follows are compounds tested against Nuclear receptor ROR-gamma (Mus musculus) (UniProt P51450) (assay: qHTS for inhibitors of ROR gamma transcriptional activity). Conditions: Drosophila S2 Gal4-RORgamma UAS-luciferase reporter, 20 h; series mostly up to 53.6 µM; activity change, negative = inhibition: at the top concentration.
Summary of the method: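 Schneider cells (Drosophila), stable Gal4 DBD–ROR gamma + UAS-luc; 1 hr cmpd preincubation; Cu2+ induction 700 uM final; 20 hr ambient; luminescence.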
% is scaled to controls: 0 for no effect and ±100 for the full control effect; potency is read from the fitted curve at half-maximal effect.
Also: nearly all actives have a fitted effect of over 60% in size.

Chain of Nuclear receptor ROR-gamma (Mus musculus) (P51450 whole entry, looked up, the tested form may be a part): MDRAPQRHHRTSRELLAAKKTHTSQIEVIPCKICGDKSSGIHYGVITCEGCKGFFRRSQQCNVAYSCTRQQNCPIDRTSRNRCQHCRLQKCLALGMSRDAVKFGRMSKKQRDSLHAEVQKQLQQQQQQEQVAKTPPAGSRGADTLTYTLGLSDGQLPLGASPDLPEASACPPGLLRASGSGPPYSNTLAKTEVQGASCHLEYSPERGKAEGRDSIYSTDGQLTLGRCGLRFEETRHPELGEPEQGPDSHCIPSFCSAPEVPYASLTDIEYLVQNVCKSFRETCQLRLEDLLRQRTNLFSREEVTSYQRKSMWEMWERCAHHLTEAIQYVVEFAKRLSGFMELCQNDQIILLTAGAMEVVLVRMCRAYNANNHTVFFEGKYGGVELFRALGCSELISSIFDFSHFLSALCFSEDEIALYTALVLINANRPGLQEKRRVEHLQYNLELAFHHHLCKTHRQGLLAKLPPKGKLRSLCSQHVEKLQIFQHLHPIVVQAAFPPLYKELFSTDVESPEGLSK

SMILES	Potency	activity change, negative = inhibition
O=C(Nc1cnccn1)c1cccnc1		13.5%
O=C1Nc2ccccc2/C1=C/c1ccnc2ccccc12		-13.4%
Cc1ccc(N/C=C/C(=O)c2ccccc2)cc1C	0.282 µM (active)	
CCOC(=O)C1(Cc2ccccc2C)CCCN(S(C)(=O)=O)C1 (stereo not drawn)		-2.12%
COCn1c(C(O)c2ccccc2)cc2ccccc21 (stereo not drawn)		14.4%
O=C(Nc1ccc(Cl)cc1)c1cccc(OC(=S)N2CCOCC2)c1		25.6%
CCCC(O)(CCC)C(=O)NN(C(=O)CCl)c1cccc(C)c1	15.8 µM (active)	
O=C(CCC1CCCN(C(=O)c2ccc(F)c(F)c2)C1)N1CCN(c2ccccn2)CC1 (stereo not drawn)		-0.263%
Cc1nccn1CC(=O)N/N=C/c1ccc(O)c(O)c1		-18%
O=C(CN1CCC(NC(=O)C2CC2)CC1)Nc1ccccc1[N+](=O)[O-]		-10.8%
Cc1ccc(OCC(=O)Nc2ccc(C(=O)O)cc2NC(=O)COc2ccc(C)c(C)c2)cc1C		35%
Cc1cccc(N(C(=O)c2sc(C)nc2C)C(C(=O)NCC2CCCO2)c2ccccc2)c1 (stereo not drawn)		-0.663%
CCc1ccc(OCC(=O)N(Cc2ccccc2)C2CCS(=O)(=O)C2)cc1 (stereo not drawn)		10.7%
CN(C)CCN(C(=O)C1=COCCO1)c1nc2ccc(Cl)cc2s1		-21%
O=C(Nc1nncs1)c1cccc(S(=O)(=O)N2CCCCC2)c1		46.3%
COc1cc(/C=N/NC(=O)c2ccoc2C)ccc1OCCN1CCCCC1		-8.8%
CCCOc1ccc(C(=O)NCCc2ccccc2)cc1	11.2 µM (active)	
COc1ccc(CNC(=O)C2CCN(C(=O)c3ccco3)CC2)cc1		-27.8%
Cc1cc(C)c(C(=O)CSc2nc(C)cc(=O)[nH]2)c(C)c1		19.9%
CCC(C)(C)NC(=O)C(c1ccc(OC)cc1)N(C(=O)CCC(=O)Nc1cc(C)on1)c1ccc(OC)cc1OC (stereo not drawn)		40.9%
Cc1ccccc1NC(=O)CCNS(=O)(=O)c1ccc2[nH]c(=O)oc2c1		-15.3%
COC(=O)c1sc(=S)n(-c2ccccc2)c1N		0.645%

SMILES	Potency	activity change, negative = inhibition
O=C(COC(=O)c1ccccc1)Nc1ccccc1Sc1ccccc1		-2.28%
O=C(CN1C(=O)S/C(=C\c2ccccc2F)C1=O)NCCCn1ccnc1		-32.2%
O=C(N/C(=C/c1ccc(Cl)cc1)C(=O)N1CCCCC1)c1ccco1		-18.8%
COc1ccccc1Oc1nc(-c2cccnc2)nc2ccccc12		-19.1%
Cc1cccc(NC(=S)N2CCC(c3nc4ccccc4s3)CC2)c1	12.6 µM (active)	
CCOCCCN1C(=O)C2C(C(=O)Nc3ccc(OCC)cc3)C3C=CC2(O3)C1C(=O)NC1CCCCC1 (stereo not drawn)		-4.56%
O=C(Nc1c2c(nn1-c1cccc(Cl)c1)CS(=O)(=O)C2)c1cccs1		-10.5%
CCOC(=O)c1cc2cc3ccccc3cc2oc1=O		3.52%
Cc1ccc(/C=N\n2c(-c3ccccc3)n[nH]c2=S)s1	3.98 µM (active)	
CS(=O)(=O)c1ccc2nc(NC(=O)c3ccc(Cl)nc3)sc2c1		0.945%
COc1ccc(CCNC(=O)CS(=O)(=O)Cc2nc(-c3ccc(C)cc3)oc2C)cc1OC		-11.7%
Cc1ccc(NC(=S)NC(=O)c2ccc(-c3ccccc3)cc2)c(C)c1	4.47 µM (active)	
CC(Oc1ccc(Br)cc1Br)C(=O)NC1CCCC1 (stereo not drawn)		12.7%
CNC(=S)N1CCN(c2ccccn2)CC1		-8.67%
COc1ccc(NC(=S)N2CCC(NC(=O)c3cccc(F)c3)CC2)cc1		-21.7%
C=CCN1C(=O)C2(OCCCO2)c2cccc(Cl)c21		8.79%
COC(=O)c1cc(NC(=O)c2ccco2)ccc1N1CCOCC1		9.85%
N#C/C(=C/c1ccc(-c2ccccc2[N+](=O)[O-])o1)C(=O)NCCN1CCCCC1		0.585%
CSc1ncccc1C(=O)Nc1ccc(C)cn1		7.85%
O=C(NCC1COc2ccccc2O1)C1(c2ccccc2)CCCC1 (stereo not drawn)		27.7%
CC(=O)c1cccc(NC(=O)C2COc3ccccc3O2)c1 (stereo not drawn)		-30.8% [at 1.91 µM]
CC1CCN(C(=S)c2ccc(-c3ccc(Cl)cc3Cl)o2)CC1	15.8 µM (active)	

SMILES	Potency	activity change, negative = inhibition
COc1ccc2nc(Nc3nc(-c4ccncc4)cs3)sc2c1		-43%
O=C(NCCCn1ccnc1)Nc1ccc(Cl)cc1Cl		1.19%
FC(F)(F)c1nc2ccccc2nc1N/N=C/c1ccc(Cl)cc1	5.62 µM (active)	
C=CC(COCc1ccccc1)N(Cc1ccccc1)S(=O)(=O)c1ccccc1Br (stereo not drawn)	7.94 µM (active)	
COc1ccc(CC(=O)NC(C)CCc2ccccc2)cc1 (stereo not drawn)		16.8%
COc1cc(CC(=O)N2CCC(n3nccc3NC(=O)C3CC3)CC2)cc(OC)c1OC		-6.83%
C[C@@H](NC(=O)[C@@H]1Cc2ccccc2CN1)C(=O)NC1CCCC1		5.75%
O=C(Nc1cccc(-c2cscn2)c1)C1CCN(Cc2ccsc2)CC1		5.59%
CC(=O)OCC(NC(=O)C(Cc1ccccc1)NC(=O)OC(C)(C)C)C1OC(n2ccc(=O)[nH]c2=O)C(OC(C)=O)C1OC(C)=O (stereo not drawn)		25.8%
COc1ccc(-c2nc3ccccc3c(=O)n2CCc2ccc(O)cc2)cc1		15.1%
COc1ccc(/C=C/c2noc(-c3ccccc3OC(C)=O)n2)cc1	11.2 µM (active)	
Cc1c(C=O)c2ccccc2n1CCOc1ccccc1		77.1%
O=C(NCc1ccncc1)C(=O)NCC1OCCN1S(=O)(=O)c1ccc(Br)cc1 (stereo not drawn)		-10.9%
Cc1ccc(C)c(N2CCN(C(=O)CCCn3c(=O)c4cccn4c4cccnc43)CC2)c1		33%
CCc1cccc(CC)c1NC(=S)NCc1ccc2[nH]c(C)cc2c1	2.51 µM (active)	
CCN(CC)c1ccc(/C=N/NC(=O)CNC(=O)c2cccnc2)cc1		11.4%
C[C@H]1[C@H]2c3nc4ccccc4n3C[C@H]1ON2C1CCCCC1	11.2 µM (active)	
COCCc1nn2c(=O)cc(COC(=O)c3cc(OC)c(OC)c(OC)c3)nc2s1		-34.4%
O=C(O)c1ccccc1C(=O)NC1=NN(c2ccccc2)CC1		3.73%
COc1cc(/C=N/NC(=O)CNC(=O)c2ccncc2)ccc1OC(C)=O		5.03%
COc1cccc(/C=C2/SC(=S)N(CC(=O)NC3C=CS(=O)(=O)C3)C2=O)c1 (stereo not drawn)		-21.1%
CC1(C)Cc2c(sc(NC(=O)C(=O)N3CCOCC3)c2C#N)CO1		11.5%

SMILES	Potency	activity change, negative = inhibition
CN(C)CCNC(=O)c1[nH]nc2c1CCc1ccccc1-2		-0.392%
COc1ccc(NS(=O)(=O)c2cccc3nsnc23)cc1Cl		20.8%
Cc1ccc(OCC(=O)NC(C)c2ccccc2)c([N+](=O)[O-])n1 (stereo not drawn)		-4.48%
CCOc1ccc(N(CC(=O)Nc2cccc(OC)c2)S(C)(=O)=O)cc1		5.74%
COc1cccc(OC)c1C(=O)NC(=S)Nc1ccc(N2CCOCC2)c(Cl)c1	8.91 µM (active)	
COc1ccccc1NC(=O)CSc1nnc(CNC(=O)c2ccccc2F)o1		-11.2%
CN(C)/N=C/c1cn(-c2ccccc2)nc1-c1cccnc1		10.6%
CCN(CC(=O)NC(=O)NCc1ccccc1)Cc1nc2ccccc2c(=O)[nH]1	0.355 µM (active)	
Nn1cnnc1N/N=C/c1cc([N+](=O)[O-])c(Cl)cc1Cl	11.2 µM (active)	
COc1ccc2nc(Nc3nc4cc5c(cc4s3)OCCO5)sc2c1	12.6 µM (active)	
O=c1[nH]cnc(O)c1C(c1ccc(F)cc1)c1c(O)nc[nH]c1=O		-1.37%
CC(=O)Nc1ccc(S(=O)(=O)Oc2ccc(/C=N/N=C3/NC(=O)C(CC(=O)O)S3)cc2)cc1 (stereo not drawn)		-0.673%
Cc1ccc2c(c1)c1ncnc(N3CCc4ccccc4C3)c1n2C	15.8 µM (active)	
COc1cc(NC(=S)N2CCCC(C)C2)cc(OC)c1OC (stereo not drawn)		-41%
Cc1ccc(NC(=O)CSCC(=O)NC2CCCCC2)cc1		-0.956%
Cn1c(-c2ccco2)nc2cc3ccccc3cc21	6.31 µM (active)	
C/C(=N\NC(=S)NCc1ccccc1)C1CCCCC1	0.224 µM (active)	
Cc1cccc([C@@H]2[C@@H]3C(=O)N(C)C(=O)[C@@H]3[C@@H]3C(=O)Nc4ccccc4C(=O)N23)c1		-3.16%
C=CCn1c(=S)[nH]c2nc3c(cc2c1=O)COC(C)(C)C3	3.98 µM (active)	
COC(=O)c1sc2[nH]c(=S)n(N)c(=O)c2c1C	7.08 µM (active)	
COC(=O)c1c(NC(=O)C(=O)N2CCCCC2)sc2c1CC(C)(C)OC2		-35.1%
COCc1nnc(NC(=O)c2ccc3c(c2)OCO3)s1		-16.1%

SMILES	Potency	activity change, negative = inhibition
O=C(NCc1ccccn1)c1cc(Br)ccc1Cl		-17%
CC1(C)Cc2ccccc2-c2nc(CN3CCOCC3)[nH]c(=O)c21		-5.08%
COc1ccc(CN2CC(C(=O)NC3CCCCC3)CC2=O)cc1 (stereo not drawn)		1.66%
CSCc1nnc(NC(=O)c2ccc(S(=O)(=O)N3CCCCC3C)cc2)o1 (stereo not drawn)	1 µM (active)	
COCC(=O)N1CCCC(C(=O)c2ccc(C(F)(F)F)cc2)C1 (stereo not drawn)		-16.9%
CC(=O)Cc1nsc(NC(=O)c2csc3c2CCCC3)n1		25%
Cc1ccn2c(c1)nc(=O)c1cc(S(=O)(=O)N3CCC(C)CC3)ccc12		-1.5%
CCCCC(c1nnnn1CS(=O)(=O)c1ccc(C)cc1)N1CCC(C(N)=O)CC1 (stereo not drawn)		-7.67%
Cc1cc(O)c(C2(O)C(=O)Nc3ccccc32)cc1C (stereo not drawn)		19.9%
COC(=O)c1ccc(C(=O)Nc2cc(Cl)ccc2Cl)cc1NC(=O)c1ccccc1C	11.2 µM (active)	
Cc1cc(NC(=O)c2ccco2)c(=O)n(Cc2c(F)cccc2Cl)c1		6.19%
COc1ccc(-c2nnc(SCC(=O)NC3CCCCC3)o2)cc1OC		-18.5%
Cc1cc(C(=O)N/N=C/c2ccccc2[N+](=O)[O-])c(C)o1		14.4%
O=C(Cn1cc(/C=N/NC(=O)c2cccc(C(F)(F)F)c2)c2ccccc21)Nc1ccc(F)cc1	11.2 µM (active)	
CCCOc1ccc(N/C=C/C(=O)C(C)(C)C)cc1		44.4%
O=C(NCCc1c[nH]c2ccccc12)c1cccc(Br)c1		-2.38%
CN(C)CCN(C(=O)C1CCCCC1)c1nc2cc3c(cc2s1)OCO3		-15%
CCN(CC)CCn1c(=S)[nH]c2ncccc2c1=O		15.3%
COC(=O)c1c(NC(=O)C2CC(C)=C(C)CC2C(=O)O)sc2c1CCCCC2 (stereo not drawn)		36.4%
CC1CC(C)CN(C(=O)C2CC(=O)N(c3ccc(F)cc3)C2)C1 (stereo not drawn)		-8.45%
